From PubChem
Most compounds without a hit are left out; they make up all but 1.6% or so of the library.
NLRP3 yeast inh: NALP3 inflammasome inhibitors in reconstituted yeast, primary screen, luminescence, uHTS; Yeast reconstituted NLRP3/ASC/caspase-1, beta-gal luminescence, 24 h; inhibition, % at 10 µM; 0.39% of 330,000 active; AID 2825, 2010;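 active = inhibition of 50% or more; inactive = inhibition below 50%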;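 also: plate controls were induced DMSO wells for no effect and uninduced yeast grown without galactose for full effect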
NALP1 yeast inh: NALP1 inflammasome inhibitors in reconstituted yeast, colorimetric, S. cerevisiae, triplicate retest; inhibition, % at 10 µM; 0.61% of 280,000 active; AID 2071, 2009; S. cerevisiae NALP1/ASC/caspase-1 growth, X-gal OD620, 72 h; in the data active = inhibition mostly above about 24%, no sharp cut-off; inactive = mostly below about 32%
Rce1 inh: yeast Rce1p protease inhibitors, primary screen, biochemical, fluorescence, cell-free homogeneous; yeast membranes, quenched prenylated peptide cleavage fluorescence; 0.27% of 290,000 active; AID 2563, 2010; calls only;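 active = fall in fluorescence gain of 50% or more versus controls, with final raw signal at or below 3038400; inconclusive = same 50% fall but final raw signal above 3038400; inactive = fall in fluorescence gain under 50%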;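 also: plate controls were neutral control wells for no effect and wells lacking membranes for full effect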
CR mimetic SO: reduction of superoxide in aged yeast, primary screen, HTS | 0.18% of 330,000 active | superoxide response (% of plate mean), % at 10 µM | AID 2690, 2010 | S. cerevisiae aged cells, superoxide DHE fluorescence; stronger effect = lower value;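 active = superoxide response under a set limit, about three screen SD below normal, cut at about 65% in these data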;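 also: yeast aged for seven days with compound at 30 °C before DHE staining; 100% = average MFI of all compound-treated wells on the plate with controls excluded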
V-ATPase pHluor: regulators of yeast V-ATPase proton pumping, primary screen, pHLuorin cytosolic pH fluorescence; S. cerevisiae; 0.37% of 350,000 active; AID 504577, 2011; response, % at 10 µM; in the data active = response mostly above about 7.3%, no sharp cut-off; inactive = mostly below about 5.4%; also: actives read high
PERK inh: block of dimerizer-induced PERK translation repression, primary screen, PERK inhibitor project, CHO PERK-DD cells, SEAP luminescence, HTS. Eukaryotic translation initiation factor 2-alpha kinase 3 (Homo sapiens), Q9NZJ5. CHO PERK-DD fusion, SEAP luminescence translation reporter. inhibition, % at 5.6 µM. 0.17% of 220,000 active. AID 1416, 2008;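 active = inhibition above the mean inhibition of all tested compounds plus 3 SD, set separately per screening campaign, cut at about 2.9% in these data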;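 also: PERK kinase domain activated by AP20187 dimerizer at 100 nM; 0% = DMSO with dimerizer and 100% = rapamycin at 8.4 µM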
Target sequence (Q9NZJ5 whole entry, looked up, the tested form may be a part): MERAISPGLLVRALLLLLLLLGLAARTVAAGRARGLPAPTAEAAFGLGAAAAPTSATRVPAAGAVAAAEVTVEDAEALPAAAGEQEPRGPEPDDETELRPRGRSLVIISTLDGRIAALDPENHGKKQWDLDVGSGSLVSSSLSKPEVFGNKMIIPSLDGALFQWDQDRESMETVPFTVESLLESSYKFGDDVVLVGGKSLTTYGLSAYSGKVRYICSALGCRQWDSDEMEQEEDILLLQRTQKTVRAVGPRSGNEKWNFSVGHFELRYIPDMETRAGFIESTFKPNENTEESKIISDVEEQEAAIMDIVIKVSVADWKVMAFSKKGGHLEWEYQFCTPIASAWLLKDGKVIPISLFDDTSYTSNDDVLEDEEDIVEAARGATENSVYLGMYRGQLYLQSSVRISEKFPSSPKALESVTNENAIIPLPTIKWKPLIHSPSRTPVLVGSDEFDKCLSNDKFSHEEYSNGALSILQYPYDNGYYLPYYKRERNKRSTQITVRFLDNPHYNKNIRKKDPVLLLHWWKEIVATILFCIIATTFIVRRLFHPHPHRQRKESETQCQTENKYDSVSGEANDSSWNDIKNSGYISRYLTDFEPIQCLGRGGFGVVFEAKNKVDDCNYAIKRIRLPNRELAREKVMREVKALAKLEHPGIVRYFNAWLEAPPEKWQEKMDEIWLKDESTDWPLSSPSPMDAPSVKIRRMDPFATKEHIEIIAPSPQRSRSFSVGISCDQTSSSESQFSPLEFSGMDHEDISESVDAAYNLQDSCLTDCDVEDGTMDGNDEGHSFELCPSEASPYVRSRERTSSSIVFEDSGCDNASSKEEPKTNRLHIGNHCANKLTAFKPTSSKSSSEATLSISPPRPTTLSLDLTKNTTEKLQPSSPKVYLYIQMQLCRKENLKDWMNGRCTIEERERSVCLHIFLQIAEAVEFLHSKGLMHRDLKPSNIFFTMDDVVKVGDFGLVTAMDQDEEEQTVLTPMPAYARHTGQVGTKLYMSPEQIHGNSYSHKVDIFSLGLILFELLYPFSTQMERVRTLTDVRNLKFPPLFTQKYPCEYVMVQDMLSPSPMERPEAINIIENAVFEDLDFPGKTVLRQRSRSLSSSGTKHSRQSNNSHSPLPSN
The depositor's hits bear a star; i = inactive; ? = inconclusive; · = not tested or not shown; + = active, no number.

SMILES	NLRP3 yeast inh	NALP1 yeast inh	Rce1 inh	CR mimetic SO	V-ATPase pHluor	PERK inh
CCN1C(=O)c2ccc(C(=O)NCc3ccco3)cc2C1=O	11.6	30.8*	·	102.3	1.3	·
CCc1sc(C(C2C(=O)CC(C)(C)CC2=O)C2C(=O)CC(C)(C)CC2=O)cc1[N+](=O)[O-]	23.4	-7.4	·	119.3	8.1*	0.5
CN(C)c1ccc(S(=O)(=O)NCC(=O)NCc2ccccc2)cc1[N+](=O)[O-]	16.1	0.0	i	97.8	0.0	·
CCOc1cccc(-c2c(C(=O)N/N=C/c3c(F)cccc3Cl)nnn2-c2nonc2N)c1	-10.4	0.1	+	125.8	-1.4	·
Nc1nc2nccc(-c3ccc(Cl)cc3)n2n1	33.6	36.3*	·	99.0	5.1	-1.0
O=C(CCN1C(=O)C2C3C=CC(C3)C2C1=O)NC1CCCCC1 (stereo unspecified)	3.0	36.8*	i	95.8	-4.4	·
O=C(CCC1COc2ccccc2O1)NC1CCCCC1 (stereo unspecified)	19.4	40.7*	i	92.8	2.3	1.3
O=C(CCl)Nc1ccc(N=Nc2ccccc2)cc1	·	78.5*	i	·	-2.3	0.8
NS(=O)(=O)c1ccc(CCNC(=O)COC(=O)Cc2ccc(Cl)cc2)cc1	·	·	·	·	0.6	·
CC1CCCN(CCCOc2ccc(Br)cc2Cl)C1 (stereo unspecified)	23.9	26.5*	i	81.8	0.7	1.1
Cc1c(N=Cc2c(O)n(C)c(=O)c3ccccc23)c(=O)n(-c2ccccc2)n1C	16.2	12.7	·	105.2	-1.8	0.5
CCOc1ccccc1CN1CCN(Cc2nc3c(s2)CCCC3)CC1CCO (stereo unspecified)	16.9	35.1*	i	96.4	2.1	0.2
COC(=O)C1=C(C)NC(=O)NC1c1cn(-c2ccccc2)nc1-c1cccs1 (stereo unspecified)	21.8	36.6	i	99.0	-5.8	-0.4
CC1(C)C(=O)CC[C@]2(C)C3C(=O)C=C4[C@H]5C[C@@](C)(C(=O)O)CC[C@]5(C)CC[C@]4(C)[C@]3(C)CC[C@@H]12 (stereo partly specified)	16.3	·	i	96.5	3.1	·
CCOc1ccc2[nH]c(=O)c(CN(CCN3CCOCC3)Cc3nnnn3C(C)(C)CC)cc2c1	12.3	0.6	+	110.3	0.1	-0.8
COc1cc(/C=N/NS(=O)(=O)c2ccc(C)cc2)ccc1OCc1ccc(C(=O)O)cc1	6.2	0.3	i	102.1	3.0	2.9*
CCCC(=O)NC(=S)Nc1cccc(C(C)=O)c1	21.0	21.5	i	88.3	-3.1	0.3
CCCCCN=CC1=C(O)CC(c2ccccc2)CC1=O (stereo unspecified)	22.4	-6.5	i	102.6	-0.5	0.5
Cc1ccccc1OCc1csc(N)n1	24.2	45.0*	i	116.5	-3.4	0.9
Cc1ccccc1C(=O)NC1CC2CCCC(C1)N2CC(C)C (stereo unspecified)	·	·	·	·	-0.5	·
CC(C)(C)NC(=O)CCC1COc2ccccc2O1 (stereo unspecified)	7.7	5.8	i	81.2	3.3	-1.0
COc1ccc(C2CC(=O)C(C=NCCN3CCNCC3)=C(O)C2)cc1OC (stereo unspecified)	·	-7.5	i	·	·	0.6
OCCNCC(O)Cn1ccc2ccccc21 (stereo unspecified)	1.0	10.7	i	110.7	2.8	0.5
CN(C(=O)COC(=O)c1cc([N+](=O)[O-])ccc1Sc1ccccc1)C1CCS(=O)(=O)C1 (stereo unspecified)	21.5	28.1*	+	92.6	2.4	0.2
O=C(C[n+]1ccccc1)N/N=C/c1ccccc1F	13.0	8.4	i	92.9	3.5	0.5
COC(=O)c1ccc(N=Cc2c(C(F)(F)F)[nH][nH]c2=O)cc1	5.2	27.3*	i	96.6	2.0	-0.3
COc1ccc(C(=O)C2CCCN(Cc3c(C)[nH]c4ccccc34)C2)c(OC)c1 (stereo unspecified)	9.0	33.3*	i	99.1	·	0.2
CN1C(=O)N(C)C2(c3ccccc3)NC(=O)NC12c1ccccc1 (stereo unspecified)	2.9	11.8	i	97.8	-0.8	0.8
CCOc1c2ccc(C(=O)NCc3ccco3)cc2nn1CCOC	9.3	-5.3	+	95.6	0.3	1.5
